Screens (PubChem BioAssay)
Vaccinia Venus = inhibitors of vaccinia virus (Venus reporter). 330,000 compounds, 0.46% hits. Vaccinia virus Venus reporter expression, fluorescence. Potency, µM (doses to about 36.5 µM), inactives show at the top dose activity change, negative = inhibition, most hits filed as inhibitors. AID 720580; calls by dose curve; tested in A549 cells; also: nearly all actives have a fitted effect of over 30% in size
HCV inh = HCV inhibition. 340,000 compounds, 3.4% hits. AID 651820. Potency, µM (highest dose often 41.8 µM), for inactives: at the highest dose activity change, negative = inhibition, hits mostly inhibitors. Huh7.5.1 HCVcc-Cre infection, luciferase reporter, 44 h; active = well fitted inhibition curve with a large enough effect; inconclusive = small, poorly fitted or top-dose-only effect, or another doubt; inactive = no such curve, though single readings can be large or run the other way
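Infectious HCV cell culture screen: compound-treated cells (1,000/well, pre-plated 4 h) are infected with HCVcc-Cre at roughly 0.5 moi and grown 44 h. Infection is quantified by luciferase signal after 15 min substrate incubation at room temperature.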
FMDV inh = antivirals against foot and mouth disease virus. 410,000 compounds, 1.2% hits. FMDV antiviral cell-based qHTS. AID 1159524. Potency, µM (top dose mostly 57.9 µM), inactives show at the top dose activity change, negative = inhibition, usual class: inhibitors; calls by dose curve; tested in HEK293T cells; also: read-out not given here; nearly all actives have a fitted effect of over 45% in size
Marburg entry inh = Marburg virus entry inhibition; Marburg virus pseudotyped entry inhibition, cell reporter; Potency, µM (series often up to 37.8 µM), without a hit: at the highest dose activity change, negative = inhibition, hits mostly inhibitors; 300,000 compounds, 1.8% hits; AID 540276; calls by dose curve; tested in HEK293 cells
Vaccinia mCherry = vaccinia inhibition (mCherry reporter); AID 720579; Potency, µM (series often up to 36.5 µM), for the others: at the highest dose activity change, negative = inhibition, hits mostly inhibitors; 310,000 compounds, 0.63% hits; Vaccinia virus mCherry reporter infection, fluorescence; calls by dose curve; tested in A549 cells; also: nearly all actives have a fitted effect of over 35% in size
LASV entry inh = blocks Lassa virus binding to or entry into cells; Lassa virus pseudotype entry inhibition, cell reporter; Potency, µM (highest dose often 37.9 µM), for the others: top-dose activity change, negative = inhibition, actives largely listed as inhibitors; 300,000 compounds, 1.2% hits; calls by dose curve; tested in HEK293 cells; also: nearly all actives have a fitted effect of over 50% in size
Starred values were filed as active, the others as inactive; i = inactive; u = inconclusive; x = not tested or not shown; [ ] = dose if it differs, or a comment. Only some compounds are listed: those with a hit (about 5.3% of all), similar ones and a draw of the others. % is scaled to controls: 0 for no effect and ±100 for the full control effect; potency is read from the fitted curve at half-maximal effect.

SMILES | Vaccinia Venus | HCV inh | FMDV inh | Marburg entry inh | Vaccinia mCherry | LASV entry inh
Oc1ccccc1CNc1ccc2c(c1)OCCO2 | -7.8% | 13.0% | 30.3% | -10.2%[46.1 µM] | u | 18.4%[46.1 µM]
COc1ccc(-c2csc3ncnc(N4CCN(c5cccc(Cl)c5)CC4)c23)cc1 | -23.4% | u | u | u | -1.6% | u
CN(C(=O)c1ccc(NC(=O)Cc2cccc(NC(=O)C3CCCN(C(=O)CCc4ccccc4)C3)c2)cc1)C1CCCC1 (stereo not given) | u | u | 0.0% | x | -28.3% | x
Cc1ccc(-c2ccnc(-n3ncc(C(=O)NC[C@@H]4CCCN5CCCC[C@H]45)c3C3CC3)n2)o1 | -9.5% | x | -10.6% | x | i | x
C=CCN1c2ccccc2[C@]23C[C@@H](C(=O)OC)N(C(=O)c4ccc(Br)cc4)C2=NC(C(=O)OC)=C(C(=O)OC)[C@H]13 | u | -16.6% | u | x | u | x
CCOc1ccc(NC(=O)CC2C(=O)N(c3ccc(C)cc3)C(=O)N2Cc2ccc(OC)cc2)cc1 (stereo not given) | -1.8% | x | -3.8% | -19.3%[46.1 µM] | -10.6% | u
O=C1CCC(C(=O)OCC(=O)Nc2cc(Cl)ccc2F)=NN1 | 1.4% | 7.0% | -17.9% | -2.9% | -7.6% | 1.1%
Cc1c(C(=O)OCCOc2ccccc2)[nH]c2c1C(=O)CCC2 | -24.7% | 12.6µM* | -62.7% | u | -15.1% | 7.94µM*
Cc1sc2ncnc(NCC3CCCO3)c2c1C (stereo not given) | -21.9% | 12.6µM* | 28.2µM* | -29.9% | i[1.46 µM] | -19.6%
Cc1ccc2[nH]c(C(=O)N3CCc4c(cnc(C)c4CNC(=O)c4ccccc4F)C3)cc2c1 | 11.1% | x | -6.1% | x | 0.9% | x
O=C(NNC(=O)c1ccccc1OCc1ccccc1Cl)c1csc(N2CCOCC2)n1 | x | 10µM* | -8.3% | x | x | x
CCCOc1ccc2c(c1)C(=NN=C(N)N)c1cc(OCCC)ccc1-2 | u | 11.2µM* | -0.6% | u | u | u
NCCCC(O)(P(=O)(O)O)P(=O)(O)O | -10.8% | x | 2.6% | x | -11.8% | x
CCc1ccc(CN(C)C(=O)c2cc(COc3cccc4cnccc34)on2)cc1 | x | 7.94µM* | u | x | x | x
Cc1ccc(N2CN=c3s/c(=C/c4cccnc4)c(=O)n3C2)cc1 | x | x | x | -20.5%[46.1 µM] | x | x
O=C(CSc1ccccc1C(=O)NCc1ccccc1)NC12CC3CC(CC(C3)C1)C2 | u | -25.2% | u | u | u | 10µM*
O=c1c2ccccc2nc(/C=C/c2cc(Br)ccc2O)n1CCO | x | 14.1µM* | u | x | x | x
C=CCN1C(=O)C(Cc2ccc(OCC)cc2)S/C1=N\N=C\c1cccs1 (stereo not given) | 1.3% | u | -15.4% | -27.3% | x | 11.2µM*
COc1ccccc1-c1cc(C(F)(F)F)nc(N2CCCC2)n1 | x | -11.8% | 2.5% | -1.9% | x | -23.1%
O=S(=O)(c1ccc(Cl)cc1)N1CCN(c2ncnc3sccc23)CC1 | -28.0% | u | 14.1µM* | u | -17.6% | u
Nc1nccc(-c2cc(-c3ccc(Cl)cc3Cl)no2)n1 | -24.8% | -2.7% | 22.5% | 14.1µM* | -18.9% | u
N=c1n(Cc2ccc(Cl)cc2)c2ccccc2n1CC(O)COc1ccccc1 (stereo not given) | u | 12.6µM* | u | u | 28.2µM* | u
CC(=O)c1c(C)[nH]c(C(=O)COC(=O)CCCOc2ccccc2)c1C | -22.7% | -0.2% | -15.5% | 10.5%[46.1 µM] | -19.0% | 4.3%
COC(=O)C[C@H]1c2ccccc2[C@@H]2C(=C[C@@H](C)[C@H]3C(=O)N(c4ccccc4)C(=O)[C@H]32)N1C(=O)OC | x | x | x | 10.2%[14.2 µM] | x | x
O=C(Cn1c(CO)nc2ccccc21)NCc1ccc2c(c1)OCO2 | -5.8% | u | -9.0% | 7.9%[46.1 µM] | -15.4% | 14.3%
SMILES | Vaccinia Venus | HCV inh | FMDV inh | Marburg entry inh | Vaccinia mCherry | LASV entry inh
CSc1cccc(NC(=O)C2CCN(S(=O)(=O)c3ccc(F)cc3)CC2)c1 | u | 11.2µM* | x | -19.6% | -4.7% | u
COc1ccc(OCC(=O)Nc2cccc3ncccc23)cc1 | -15.9% | 19.5% | u | -5.9% | x | 0.3%
COc1ccccc1NC(=O)Nc1nc(CC(=O)NCc2c(F)cccc2F)cs1 | -19.4% | u | -9.0% | u | -5.2% | u
CC(C)Oc1ccc(C(=O)Nc2ccc3oc(-c4ccncc4)nc3c2)cc1 | -7.8% | x | u | x | -6.9% | -3.4%[46.1 µM]
CCc1ccc(OC(C)C(=O)N2CCC(c3nc4ccccc4s3)CC2)cc1 (stereo not given) | -26.2% | x | u | -13.7%[46.1 µM] | -0.7% | 12.8%[46.1 µM]
c1ccc(OCCSc2nnc3sc4ccccc4n23)cc1 | -5.2% | -13.3% | x | 2.06µM* | i | 10.3µM*
CC#CCN1c2ccccc2[C@]23CCC(=O)N(Cc4cccc(C(F)(F)F)c4)C2=NC(C(=O)OC)=C(C(=O)OC)[C@H]13 | x | x | x | 18.5%[14.2 µM] | x | x
CC(=O)Nc1ccc(/C(C)=N/Nc2nc(Nc3cccc4ccccc34)nc(N3CCOCC3)n2)cc1 | u | u | 0.0% | 1.41µM* | -14.3% | u
Cc1cc(N(C)C)cc(C)c1/C=C/c1ccnc2ccccc12 | -22.6% | x | x | x | -17.0% | x
Cc1noc(C)c1C(=O)N1CCC2(CCN(Cc3nccs3)CC2)CC1 | x | x | -6.9% | x | x | x
CC(=O)c1c(C)[nH]c(C(=O)OCc2ccc(Br)cc2)c1C | -18.8% | 4.47µM* | 0.0% | u | i | -22.7%
CCCCC[C@H](O)/C=C/[C@H]1C=CC(=O)[C@@H]1C/C=C\CCCC(=O)O | -15.4%[3.33 µM] | -13.6%[8.37 µM] | 6.7%[6.7 µM] | -2.8% | -14.6%[3.33 µM] | u
O=C(COc1cccc(C(F)(F)F)c1)Nc1ccc(S(=O)(=O)N2CCCC2)cc1 | x | 11.2µM* | u | -16.9% | x | -10.5%
O=C(COC(=O)c1cc(S(=O)(=O)N2CCCC2)ccc1O)Nc1ccc(SC(F)F)cc1 | x | 31.0% | u | x | x | x
CN(C(=O)c1cccc(NC(=O)Cc2ccc(NC(=O)C3CCCN(C(=O)CCc4ccccc4)C3)cc2)c1)C1CCCC1 (stereo not given) | u | u | u | x | 15.8µM* | x
Oc1c(CN2CCOCC2)cc(CN2CCOCC2)c(O)c1CN1CCOCC1 | 17.3% | 5.6% | -2.0% | 3.7%[46.1 µM] | -10.5% | 2.6%[46.1 µM]
